Test results reported in PubChem BioAssay.
Calls of active or inactive are those of the source. The rule behind the calls is not given here.

biological target: Pantothenate synthetase (Mycobacterium tuberculosis (strain ATCC 25618 / H37Rv)) (UniProt P9WIL5); experiment: Recombinant Mtb pantothenate synthetase (PanC) inhibitors, coupled enzyme, confirmatory (AID 375); conditions: coupled enzyme assay; at 10 µM, hits give high values;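 note: 0% = full reaction with vehicle and 100% = no enzyme background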
Sequence (P9WIL5 whole entry, looked up): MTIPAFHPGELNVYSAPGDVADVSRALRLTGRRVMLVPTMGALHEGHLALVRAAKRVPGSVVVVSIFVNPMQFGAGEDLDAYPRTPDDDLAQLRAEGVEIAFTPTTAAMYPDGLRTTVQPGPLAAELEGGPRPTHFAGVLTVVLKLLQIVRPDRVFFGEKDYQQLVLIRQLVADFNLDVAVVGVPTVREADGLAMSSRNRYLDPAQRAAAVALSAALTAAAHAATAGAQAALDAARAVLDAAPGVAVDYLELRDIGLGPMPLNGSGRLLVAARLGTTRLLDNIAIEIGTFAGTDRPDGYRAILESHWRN

SMILES | inhibition
O=C(CNC(=O)c1cc2ccccc2o1)NCc1cccs1 | 0% (inactive)
COc1ccc(OC)c(NC(=O)CSc2nc3ccccc3c(=O)n2CCNC(C)=O)c1 | 0% (inactive)
Cc1onc(-c2ccccc2)c1C(=O)NCCN1CCOCC1 | 3% (inactive)
Cc1cccc(C(OC(=O)c2ccco2)C(=O)NCc2ccccc2)n1 (stereo not drawn) | 4% (inactive)
COc1ccccc1C(=O)Nc1ccc(N2CCN(S(C)(=O)=O)CC2)cc1 | 0% (inactive)
COc1ccc(Cn2c(C)nc3c(c2=O)c2nc4ccccc4nc2n3Cc2ccco2)cc1 | 9% (inactive)
CCn1cnc2sc(C(=O)Nc3ccc4c(c3)OCO4)c(C)c2c1=O | 4% (inactive)
Cc1cc2ncn(S(=O)(=O)c3ccc(S(=O)(=O)N4CCOCC4)cc3)c2cc1C | 5% (inactive)
O=c1c2[nH]c3ccccc3c2ncn1CCCn1ccnc1 | 0% (inactive)
C=CCSc1nnc(-c2cccnc2)o1 | 0% (inactive)
COCCNC(=O)Cn1cc2c(n1)CCCCC2 | 1% (inactive)
CCN(CC)c1ccc2c(c1)C(=O)N(C)C2=O | 7% (inactive)
Cc1cccc(OCc2nc(C#N)c(NCCN(C)C)o2)c1 | 1% (inactive)
CCN(CC)c1ccc2cc(-c3nc4ccccc4[nH]3)c(=O)oc2c1 | 0% (inactive)
CCCSC1=C(C#N)C(c2ccccc2OCC)CC(=O)N1 (stereo not drawn) | 7% (inactive)
c1coc(-c2nnc(NC3=NCCC3)o2)c1 | 0% (inactive)
CC(C)Cn1c2c(c(O)c(C(=O)Nc3ncccc3O)c1=O)CCCC2 | 0% (inactive)
O=C(NCc1ccccc1)N[C@@H](Cc1ccccc1)C(=O)O | 1% (inactive)
